# PubChem BioAssay (NCATS)
# A number with no mark means an inactive call. Results filed as inconclusive are left out. Entries that show only a call come without a potency. Activity calls are given as the source filed them. Unless noted, calls follow the shape of the dose curve; as a rule, active = well fitted curve in the direction sought with a large enough effect; inconclusive = small, poorly fitted or top-dose-only effect, or another doubt; inactive = no such curve, though single readings can be large; an effect the other way counts as inactive or inconclusive.
# Assays:
# [1] = qHTS for compounds that reverse cellular toxicity of Amyloid beta (A-beta) peptide in yeast: LOPAC Validation Assay (AID 720559)
# Summary of the method: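 Rescue of A-beta toxicity was scored as yeast growth by 600 nm absorbance after 48 hr at 30 C with compound. Normalization used DMSO (negative) and equimolar ferric chloride plus clioquinol (positive).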
# [2] = qHTS for Activators of Parkin Expression: LOPAC Validation Assay (NLuc Reporter) (AID 720572)
# Summary of the method: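 Cells harboring the Parkin-promoter coincidence reporter were treated for 24 h at seven concentrations. NLuc output was measured sequentially after the FLuc channel and scaled between DMSO and positive control values.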
# [3] = qHTS for Activators of Parkin Expression: LOPAC Validation Assay (FLuc Reporter) (AID 720573)
# Summary of the method: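 FLuc signal from Parkin-promoter coincidence reporter neuronal cells, normalized to DMSO and positive control (100%). Cells (1,500/well) pre-incubated 24 h, then exposed to LOPAC compounds in 7-point dose response for 24 h at 37 C, 5% CO2.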
# [4] = biological target: Tyrosine-protein kinase Yes (Homo sapiens) (UniProt P07947); assay: qHTS for small molecule inhibitors of Yes1 kinase: Primary Screen (AID 686947); also: nearly all actives have a fitted effect of over 60% in size; also: potency is read from the fitted curve at half-maximal effect
# Summary of the method: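 ADP-Glo luminescence reports ADP formed by 4 nM Yes1 phosphorylating poly(E4Y) (0.3 mg/mL) with 0.1 mM ATP for 60 min at room temperature, following 20 min compound preincubation; normalised between DMSO wells with and without enzyme.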
# [5] = qHTS assay for small molecule agonists of the antioxidant response element (ARE) signaling pathway measured by Nrf2-dependant transcriptional activity (AID 720636; active = well fitted curve in the direction sought with a large enough effect in the repeat runs; an effect the other way counts as inactive or inconclusive;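 also: HepG2 cells with an ARE-driven luciferase reporter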)
# Summary of the method: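 Reporter gene assay, HepG2 ARE-luc: 16 hr compound, 37 C, 5% CO2; read-out luciferase luminescence.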
# [6] = qHTS assay for small molecule agonists of the antioxidant response element (ARE) signaling pathway measured by Nrf2-dependant transcriptional activity - cell viability counter screen (AID 720653; active = well fitted curve in the direction sought with a large enough effect in the repeat runs; an effect the other way counts as inactive or inconclusive); conditions: ARE-bla HepG2 viability, CellTiter-Glo ATP luminescence, 16 h; max response: stronger effect = lower value
# Summary of the method: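 ARE-bla HepG2 cells (2,000/well) rested 5 hrs at 37C/5% CO2, then exposed to compounds in DMSO for 16 hrs. Viability was read in the same wells as intracellular ATP by luminescence, 30 min at room temperature after reagent addition.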
# [7] = qHTS assay for small molecule antagonists of the retinoid-related orphan receptor gamma (ROR-gamma) signaling pathway - cell viability counter screen (AID 720652; active = well fitted curve in the direction sought with a large enough effect in the repeat runs; an effect the other way counts as inactive or inconclusive;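 also: potency is read from the fitted curve at half-maximal effect; compound exposure lasted 16 hr before ATP read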)
# Summary of the method: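 Steps: seed CHO cells bearing TET-inducible ROR and ROR response element-luciferase; rest 5 hr at 37 C; add compound, then doxycycline; incubate 16 hr; add CellTiter-Glo and read luminescence as ATP-based viability.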
# Tyrosine-protein kinase Yes (Homo sapiens), sequence (P07947 whole entry, looked up): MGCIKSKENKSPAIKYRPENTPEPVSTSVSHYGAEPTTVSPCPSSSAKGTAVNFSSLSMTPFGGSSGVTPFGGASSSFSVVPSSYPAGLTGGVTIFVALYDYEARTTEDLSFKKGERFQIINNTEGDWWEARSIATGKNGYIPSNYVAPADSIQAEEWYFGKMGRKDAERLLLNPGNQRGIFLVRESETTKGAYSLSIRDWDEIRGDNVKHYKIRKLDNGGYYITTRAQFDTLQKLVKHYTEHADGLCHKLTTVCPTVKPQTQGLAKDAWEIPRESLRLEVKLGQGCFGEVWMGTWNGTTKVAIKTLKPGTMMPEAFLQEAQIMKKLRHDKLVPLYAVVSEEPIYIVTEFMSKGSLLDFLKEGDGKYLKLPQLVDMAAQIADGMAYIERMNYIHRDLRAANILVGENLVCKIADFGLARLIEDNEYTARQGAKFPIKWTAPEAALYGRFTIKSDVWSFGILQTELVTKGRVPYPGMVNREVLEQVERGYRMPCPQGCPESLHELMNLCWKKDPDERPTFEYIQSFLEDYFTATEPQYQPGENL
compound,measurement,setting,value
CN1C[C@H](CNC(=O)OCc2ccccc2)C[C@@H]2c3cccc4c3c(cn4C)C[C@H]21,outcome,[1],inactive
same,outcome,[2],inactive
same,outcome,[3],inactive
c1ccc2c(c1)OCC(C1=NCCN1)O2 (stereo not drawn),outcome,[1],inactive
same,outcome,[2],inactive
same,outcome,[3],inactive
Cc1cc2c(C(C)C)c(O)c(O)c(C=O)c2c(O)c1-c1c(C)cc2c(C(C)C)c(O)c(O)c(C=O)c2c1O,Potency,[4],30.7 µM (active)
same,outcome,[3],inactive
same,Potency,[5],inactive
CCCN1CCC[C@@H]2Cc3[nH]ncc3C[C@H]21,outcome,[1],inactive
same,outcome,[2],inactive
same,outcome,[3],inactive
CC[C@@H](CO)NC(=O)[C@@H]1C=C2c3cccc4c3c(cn4C)C[C@H]2N(C)C1,outcome,[1],inactive
same,outcome,[2],inactive
same,outcome,[3],inactive
N#CC(C#N)=Cc1ccc(O)c(O)c1,outcome,[1],inactive
CN(C)CCC=C1c2ccccc2CCc2ccccc21,Potency,[5],inactive
same,max response,[6],-15%
CCC1(C2=NCCN2)Cc2ccccc2O1 (stereo not drawn),outcome,[1],inactive
same,outcome,[2],inactive
same,outcome,[3],inactive
Cc1ncc(CNC(=O)N(CCCl)N=O)c(N)n1,outcome,[1],inactive
same,outcome,[2],inactive
same,outcome,[3],inactive
O=c1[nH]c2ccccc2n1CCCN1CCC(n2c(=O)[nH]c3cc(Cl)ccc32)CC1,outcome,[1],inactive
same,outcome,[2],inactive
same,outcome,[3],inactive
Cc1ccc(S(=O)(=O)N[C@@H](CCCCN)C(=O)CCl)cc1,outcome,[1],inactive
same,outcome,[2],inactive
same,outcome,[3],inactive
CC(COc1ccccc1)N(CCCl)Cc1ccccc1 (stereo not drawn),Potency,[7],42.2 µM (active)
same,max response,[6],-12.5%
NCC(CC(=O)O)c1ccc(Cl)cc1 (stereo not drawn),outcome,[1],inactive
same,outcome,[2],inactive
same,outcome,[3],inactive
C[C@@H]1[C@@H](CC(C[C@H]2O[C@@H]3O[C@]4(C)CC[C@@H]5[C@H](C)CC[C@@H]([C@H]2C)[C@@]35OO4)C[S+](=O)([O-])c2ccc(COC(=O)N(C)C)cc2)O[C@@H]2O[C@]3(C)CC[C@H]4[C@H](C)CC[C@@H]1[C@@]24OO3 (stereo partly drawn),Potency,[4],inactive
NN=C(N)N,outcome,[1],inactive
same,outcome,[2],inactive
same,outcome,[3],inactive
COC[C@H]1OC(=O)c2coc3c2[C@@]1(C)C1=C(C3=O)C2CCC(=O)[C@@]2(C)C[C@H]1OC(C)=O (stereo partly drawn),Potency,[4],inactive
same,outcome,[1],inactive
same,outcome,[2],inactive
same,outcome,[3],inactive
